Reference: the supplement of paper PMC10646978
± gives the standard deviation.

Tests used:
Details in all cases: modulator concentration 10 µM
[1] = system: RAW-Dual (murine macrophage reporter line); test: NF-kB reporter (SEAP) activity fold change vs agonist alone; higher = enhanced NF-kB activity
Method in brief: (§1)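 RAW-Dual murine macrophage reporter cells were plated at 50 000 per well in 384-well plates, pin-transferred compound to 10 μM final, and pre-incubated for 1 hour at 37 °C before a PRR agonist was added and the cells incubated overnight. NF-κB activity was read from supernatant SEAP with QUANTI-Blue at 620 nm absorbance, and IRF activity from Lucia luciferase with QUANTI-Luc by luminescence. Each signal was expressed as fold change by dividing by the mean agonist-only control on the same plate. Two replicate plates were averaged, with errors obtained by propagation.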

[2] = system: RAW-Dual (murine macrophage reporter line); test: IRF reporter (Lucia luciferase) activity fold change vs agonist alone; higher = enhanced IRF activity
Method in brief: as §1

[3] = system: RAW-Dual (murine macrophage reporter line); test: viability score (confluency relative to resting cells, overnight) (fraction); higher = more viable, active = viable (0.7 or more)
Method in brief: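 Compound was added at a final 10 μM to RAW-Dual macrophages in 384-well plates and left overnight. Confluency was imaged with IncuCyte, and two masks were generated in IncuCyte software over all imaged wells. Each viability score is confluency relative to resting cells, and a compound met the cutoff only when both masks were above 70% of resting cells.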

[4] = agonist: CpG ODN 1826 0.5 ug/mL

Compound | NF-kB reporter [1, 4] | NF-kB reporter ([1]; agonist: LPS 0.1 ug/mL) | NF-kB reporter ([1]; agonist: MPLA […]) | IRF reporter ([2]; agonist: 3'3'-cGAMP 10 ug/mL) | IRF reporter ([2]; agonist: LPS 0.1 ug/mL) | IRF reporter ([2]; agonist: MPLA […]) | viability score [3]
CCOc1cc2ncc(C#N)c(Nc3ccc(F)c(Cl)c3)c2cc1NC(=O)/C=C/CN(C)C | 0.714 ± 0.27 | 0.512 ± 0.048 | 0.445 ± 0.097 | 0.158 ± 0.019 | 0.374 ± 0.04 | 0.22 ± 0.019 | 0.968 (active)
Nc1ccccc1NC(=O)c1ccc(CNc2nccc(-c3cccnc3)n2)cc1 | 2.46 ± 0.12 | 1.73 ± 0.15 | 2.58 ± 0.15 | 0.0523 ± 0.0046 | 0.16 ± 0.016 | 0.186 ± 0.051 | 0.56 (inactive)
CCS(=O)(=O)c1ccc(-c2cccc(NC(=O)CC3CCCC3)c2)nn1 | 1.19 ± 0.099 | 0.932 ± 0.073 | 1.01 ± 0.029 | 0.905 ± 0.033 | 0.973 ± 0.056 | 0.926 ± 0.13 | 0.999 (active)
Cc1ccc(-n2ncnc2-c2ccccc2C)cc1Cl | 0.759 ± 0.064 | 0.787 ± 0.044 | 1.14 ± 0.11 | 0.777 ± 0.052 | 1.48 ± 0.12 | 1.65 ± 0.21 | 0.996 (active)
CCn1c2ccccc2c2cc(CNCCc3ccccc3)ccc21 | 0.476 ± 0.041 | 0.534 ± 0.035 | 0.977 ± 0.068 | 0.438 ± 0.067 | 0.605 ± 0.043 | 2.43 ± 0.32 | 0.0405 (inactive)
c1ccc2oc(SCCCCSc3nc4ccccc4o3)nc2c1 | 0.959 ± 0.15 | 1.06 ± 0.11 | 0.949 ± 0.089 | 0.821 ± 0.037 | 1.2 ± 0.12 | 1.4 ± 0.15 | 1 (active)
Oc1ccc(N=Cc2ccccc2)cc1 | 1.38 ± 0.18 | 1.2 ± 0.079 | 2.67 ± 0.18 | 0.605 ± 0.037 | 0.924 ± 0.082 | 1.58 ± 0.35 | 0.988 (active)
CCOc1ccc(-c2cccc(NC(=O)c3c(F)cccc3F)c2)nn1 | 0.969 ± 0.043 | 1.06 ± 0.088 | 1.13 ± 0.061 | 0.861 ± 0.053 | 1.11 ± 0.21 | 1.23 ± 0.46 | 0.982 (active)
Cc1c(OCC(=O)OC(C)C)ccc2c3c(c(=O)oc12)CCCC3 | 0.794 ± 0.063 | 0.883 ± 0.14 | 1.21 ± 0.12 | 0.949 ± 0.086 | 1.49 ± 0.095 | 1.71 ± 0.24 | 1.01 (active)
CC1=C(C(=O)Nc2ccc(C)cn2)C(c2ccccc2Cl)C2=C(CCCC2=O)N1 (configuration not stated) | 1.01 ± 0.12 | 0.983 ± 0.062 | 0.847 ± 0.053 | 1.02 ± 0.034 | 1.43 ± 0.12 | 1.1 ± 0.08 | 1.01 (active)
CC(C)(C)C(O)/C=C/c1ccc2c(c1)OCO2 (configuration not stated) | 1.19 ± 0.066 | 1.26 ± 0.11 | 1.03 ± 0.055 | 0.45 ± 0.029 | 0.877 ± 0.16 | 1.01 ± 0.17 | 0.819 (active)
CNCCCN1c2ccccc2CCc2ccccc21.Cl | 0.462 ± 0.11 | 1.14 ± 0.11 | 1.54 ± 0.1 | 0.45 ± 0.017 | 1.46 ± 0.2 | 1.88 ± 0.19 | 0.951 (active)
CC[C@H](C)C(=O)O[C@H]1CCC=C2C=C[C@H](C)[C@H](CC[C@@H]3C[C@@H](O)CC(=O)O3)[C@H]21 | 1.34 ± 0.13 | 1.57 ± 0.14 | 1.04 ± 0.063 | 0.751 ± 0.051 | 1.01 ± 0.061 | 1.1 ± 0.085 | 0.935 (active)
CCOC(=O)c1c(C)n(-c2ccccc2)c2ccc(NS(=O)(=O)c3ccccc3)cc12 | 0.959 ± 0.16 | 0.95 ± 0.075 | 1.04 ± 0.087 | 0.932 ± 0.029 | 1.05 ± 0.13 | 1.21 ± 0.17 | 0.808 (active)
CN1CCN2c3ncccc3Cc3ccccc3C2C1 (configuration not stated) | 0.912 ± 0.17 | 1.07 ± 0.22 | 1.71 ± 0.85 | 0.861 ± 0.036 | 1.42 ± 0.3 | 1.18 ± 0.21 | 0.998 (active)
CC1=C(C)CC2C(=O)N(c3ccccc3C)C(=O)C2C1 (configuration not stated) | 0.797 ± 0.064 | 0.889 ± 0.068 | 1.06 ± 0.12 | 0.982 ± 0.045 | 1.35 ± 0.078 | 1.33 ± 0.15 | 1.01 (active)
FC(F)(F)c1nnc2ccc(NC3CCN(c4ncnc5c4CCCC5)CC3)nn12 | 1.19 ± 0.096 | 1.52 ± 0.13 | 1.79 ± 0.13 | 1.17 ± 0.086 | 1.46 ± 0.091 | 1.4 ± 0.18 | 0.972 (active)
O=C(/C=C/C=C/c1ccc2c(c1)OCO2)N1CCCCC1 | 0.974 ± 0.093 | 1 ± 0.097 | 1.17 ± 0.062 | 0.842 ± 0.052 | 1.04 ± 0.16 | 1.07 ± 0.26 | 1.03 (active)
C#CCN[C@@H]1CCc2ccccc21 [Prestw-1734] | 1.05 ± 0.06 | 0.933 ± 0.11 | 0.978 ± 0.026 | 0.977 ± 0.037 | 0.957 ± 0.054 | 0.973 ± 0.1 | 0.996 (active)
Cc1cccc(CSc2nn3c(=O)c(C)nnc3s2)c1 | 1.06 ± 0.086 | 0.937 ± 0.1 | 0.907 ± 0.085 | 0.925 ± 0.031 | 1.25 ± 0.2 | 1.26 ± 0.25 | 1.01 (active)
COc1ccc(Cn2cc3c(-c4ccc(F)cc4)nnc-3c3cc(OC)c(OC)cc32)cc1 | 0.318 ± 0.026 | 1.17 ± 0.13 | 2.16 ± 0.1 | 1.79 ± 0.12 | 2.42 ± 0.18 | 3 ± 0.35 | 0.141 (inactive)
O=C1CSC(=S)N1N=Cc1ccc(O)c([N+](=O)[O-])c1 | 0.956 ± 0.091 | 1.1 ± 0.11 | 0.97 ± 0.084 | 1.04 ± 0.027 | 1.75 ± 0.36 | 1.1 ± 0.17 | 0.994 (active)
CCCCN(CCCC)S(=O)(=O)c1ccc(N2CCCC2=O)c([N+](=O)[O-])c1 | 1.02 ± 0.12 | 1.07 ± 0.071 | 1 ± 0.062 | 0.975 ± 0.15 | 1.1 ± 0.13 | 1.13 ± 0.27 | 1 (active)
CCC[C@@H]1C[C@@H](C(=O)N[C@@H]([C@H]2O[C@H](SC)[C@H](OP(=O)(O)O)[C@@H](O)[C@H]2O)[C@H](C)Cl)N(C)C1 | 0.953 ± 0.08 | 0.954 ± 0.059 | 0.952 ± 0.043 | 0.972 ± 0.073 | 1.01 ± 0.09 | 1.15 ± 0.092 | 1 (active)
N=C(N)Nc1nc(-c2ccccc2)c(-c2ccccc2)s1 | 0.98 ± 0.2 | 1.23 ± 0.18 | 1.29 ± 0.1 | 1.27 ± 0.06 | 1.26 ± 0.22 | 1.33 ± 0.19 | 1 (active)
Brc1c(NC2=NCCN2)ccc2nccnc12 [Prestw-1751] | 1.24 ± 0.13 | 0.858 ± 0.079 | 0.97 ± 0.035 | 1.02 ± 0.043 | 1.01 ± 0.054 | 1.01 ± 0.12 | 0.996 (active)
